According to the supplement of paper PMC3334620:
In all, about 33,000 sequences were measured (“E-score (-0.5 to 0.5)”: median about -0.032, highest 2% from about 0.36 on). The list comes from a sample in which the highest values are over-represented; it also holds similar and randomly drawn sequences.

Each sequence was assayed against T1, Sko1 (UniProt Q02100) (assay: PBM E-score (8-mer binding enrichment) (E-score (-0.5 to 0.5)); higher = stronger / more preferred TF binding). Conditions: protein concentration: 200 nM; construct: GST-full length.
T1 sequence: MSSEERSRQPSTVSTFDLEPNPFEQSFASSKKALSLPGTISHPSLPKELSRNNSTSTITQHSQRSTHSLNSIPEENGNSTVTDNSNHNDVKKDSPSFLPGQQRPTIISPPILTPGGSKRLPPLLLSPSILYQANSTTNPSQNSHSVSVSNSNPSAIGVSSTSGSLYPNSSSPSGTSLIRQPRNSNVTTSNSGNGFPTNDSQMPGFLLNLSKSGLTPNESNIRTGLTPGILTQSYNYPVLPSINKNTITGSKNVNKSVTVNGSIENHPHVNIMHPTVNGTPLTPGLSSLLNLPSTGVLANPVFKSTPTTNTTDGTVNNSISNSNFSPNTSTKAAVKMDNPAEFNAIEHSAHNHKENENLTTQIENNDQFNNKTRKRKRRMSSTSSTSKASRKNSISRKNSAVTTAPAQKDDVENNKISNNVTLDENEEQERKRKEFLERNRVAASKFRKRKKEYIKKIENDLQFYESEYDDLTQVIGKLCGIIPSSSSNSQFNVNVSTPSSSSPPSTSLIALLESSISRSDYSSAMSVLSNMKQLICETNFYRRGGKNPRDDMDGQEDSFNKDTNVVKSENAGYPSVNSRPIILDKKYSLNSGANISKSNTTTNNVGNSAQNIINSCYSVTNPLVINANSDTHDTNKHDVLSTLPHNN
Method in brief: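 Yeast transcription factors carrying a GST tag, as full-length proteins or DNA-binding domains, were produced by PURExpress in vitro transcription/translation. About 100-200 nM protein was applied to universal all-10-mer Agilent arrays, double-stranded by primer extension on fresh or once-stripped slides. Bound protein was detected with fluorescent anti-GST, and scans were normalised with masliner. The Universal PBM Analysis Suite gave each ungapped eight-base word, pooled with its reverse complement, an E-score, a modified Wilcoxon-Mann-Whitney statistic.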

Row | Sequence | PBM E-score
1 | CCTCATGC | -0.142
2 | GTCTGATA | -0.114
3 | CCGTATGC | -0.0726
4 | AAGATCGT | 0.0795
5 | ACTAGATC | -0.0827
6 | ACGTACCC | 0.435
7 | ATCACGCC | 0.0558
8 | CGGCGTCA | 0.241
9 | GAAGCTTC | -0.375
10 | ATCATATA | 0.244
11 | TACGAATA | 0.383
12 | GTCATCAA | 0.33
13 | AGAGATGG | -0.0345
14 | ATAGCCTA | -0.0632
15 | CAAACGTG | 0.272
16 | GAGCTACC | -0.212
17 | AGGACGAC | -0.114
18 | ATGGTGGC | -0.29
19 | TATGACAA | 0.21
20 | GGTCCCAC | -0.0859
21 | AGCACGTG | 0.397
22 | ACGTTTTG | 0.393
23 | GTTACTGA | 0.173
24 | ACGCAGAC | 0.0967
25 | ACCTACGT | 0.444

Row | Sequence | PBM E-score
26 | ACTACGCA | 0.367
27 | CCTACCGA | -0.168
28 | GAGATCAC | 0.00833
29 | CTTAGGTC | 0.0974
30 | AATTGTGA | 0.233
31 | TAACGGCA | 0.0289
32 | AAACGTCC | 0.13
33 | ATGTAATG | 0.321
34 | AGCGTATG | -0.0197
35 | CCTCACTC | -0.0833
36 | ATGCGTCC | -0.124
37 | AAGCTCGG | -0.169
38 | GCGGGTAC | -0.0713
39 | AATAAGCT | 0.0887
40 | CCGTCTTC | -0.306
41 | ACTTGTGG | -0.0685
42 | ATGCCCTG | -0.17
43 | GGACGTCA | 0.466
44 | TGCGTCCA | 0.155
45 | ACCTGAGC | 0.0188
46 | AAGAAAGG | 0.00665
47 | CCACACAG | -0.208
48 | ACCCGTAC | -0.107
49 | ACGCGTAA | 0.382
50 | GCAAACGA | 0.136

Row | Sequence | PBM E-score
51 | CCAGTCTA | -0.255
52 | AAGGTAAG | -0.00253
53 | CGTTAATC | 0.168
54 | CTAGGGAG | -0.148
55 | CTAACCAG | -0.0782
56 | ACACGGGG | -0.242
57 | ACGTTTCG | 0.347
58 | TACGCATA | 0.368
59 | ACTTAGTC | -0.15
60 | ATGCAAAC | 0.108
61 | ATACGGAA | 0.141
62 | ATTACGGG | 0.206
63 | GGCGAAAA | 0.0196
64 | AGTAATGC | 0.0678
65 | AGACTTAT | -0.0312
66 | ACGTATGC | 0.458
67 | ATACGCAC | 0.389
68 | CTCCTTGA | -0.159
69 | CAACGTTA | 0.257
70 | GGTAATAC | 0.178
71 | CCGCAATC | -0.102
72 | AACGTCGT | 0.247
73 | GTCGAACA | -0.00814
74 | ACATCAGA | 0.122
75 | CTGCGTCC | -0.112

Row | Sequence | PBM E-score
76 | CATACGGA | -0.00572
77 | ATACGTTA | 0.436
78 | ACGTAAGG | 0.464
79 | AGAGGTAG | -0.178
80 | GCAATGAC | 0.374
81 | AATACGAG | 0.244
82 | CATGCCTC | 0.0373
83 | GCGTGTCA | 0.216
84 | CGCGGTTA | -0.0722
85 | GCGTAACC | 0.328
86 | AGTCGCGG | -0.312
87 | GGACATCA | 0.205
88 | CATATTAG | 0.203
89 | AGCTCAAT | 0.016
90 | TCCGTCAA | 0.0302
91 | ACGTAAAT | 0.463
92 | ATCATGAA | 0.126
93 | CACTTGAC | 0.186
94 | ACTACGTG | 0.415
95 | AAGTCACG | 0.126
96 | ATTTACGC | 0.281
97 | CACCAGCA | 0.0552
98 | CATGACGC | 0.465
99 | CGTGCGGC | 0.00261
100 | GTGCCAAA | -0.0151

Row | Sequence | PBM E-score
101 | GGCGTCAA | 0.235
102 | CGTACGCA | 0.332
103 | GTACGTTA | 0.395
104 | CCTTAAAA | 0.101
105 | ATACGACG | 0.234
106 | AGGAGTGA | 0.0137
107 | AGCTGACG | 0.347
108 | CTTCGTCC | -0.226
109 | ATGACGGC | 0.285
110 | ATATGTCA | 0.339
111 | ATTCACTG | 0.0188
112 | AATTACGC | 0.44
113 | ACTCTCTG | -0.135
114 | CTGCTACA | -0.0447
115 | GTCGTCAA | 0.239
116 | GAACGTCA | 0.456
117 | CCTTTTAC | -0.0204
118 | AAGGATCG | 0.0147
119 | GATGACTA | 0.0669
120 | AGGCTTGA | -0.0134
121 | GCGTCACC | 0.341
122 | ACATGACT | -0.0468
123 | CGTCAGTC | 0.375
124 | CCAAGTGC | -0.285
125 | CCGCGTCA | 0.377

Row | Sequence | PBM E-score
126 | ATGATGTG | 0.379
127 | CGTAACGA | 0.366
128 | AGGCACAA | -0.0774
129 | GAAAAAAC | 0.201
130 | CACCTTTC | -0.223
131 | ACGATTAC | 0.369
132 | TAAAGAGA | 0.0871
133 | CTACGTCC | 0.298
134 | CCACGTCA | 0.477
135 | AGCCAATG | -0.049
136 | ACGAGCAG | -0.0309
137 | GCCCGTCA | -0.00134
138 | GGGACGAA | -0.164
139 | ACGCACAG | 0.254
140 | GCGTAGAA | 0.178
141 | ATTCGTCC | 0.119
142 | CGATGGAA | 0.106
143 | ACGTGTGC | 0.388
144 | CTCAGTTA | -0.0515
145 | GATTACGA | 0.418
146 | AATACGCT | 0.186
147 | AATCGTCC | 0.0937
148 | ACAAGGGT | -0.0251
149 | CGGTTCTC | -0.0999
150 | CATTTAAA | 0.178

Row | Sequence | PBM E-score
151 | CTCGGTAC | -0.0539
152 | AATCGTTA | 0.23
153 | CATTTACA | 0.103
154 | CGTGACGC | 0.422
155 | AACGTCTA | 0.239
156 | CTCTAGGA | -0.335
157 | GTAAAAAC | 0.184
158 | AGACTCAT | 0.183
159 | CACTTACG | 0.382
160 | CAGTCGTC | 0.0351
161 | AGTACATC | 0.142
162 | ATGAGCGA | 0.102
163 | TCCGTAGA | -0.15
164 | GCCGAGAC | -0.218
165 | CACGCGTA | 0.311
166 | TCTACGCA | 0.32
167 | AGGAGCCC | -0.142
168 | CCGACGAA | 0.144
169 | CTCCGTAC | -0.153
170 | AGGTTGAC | -0.0293
171 | CATTACGC | 0.409
172 | CAGATGAC | 0.37
